Changes are numbered by the printed parent chain.
Key:
Test in all cases: HT-SELEX; high values mean tight binding
Conditions in all cases: protein: recombinant; vector His6-GST; dsDNA, one strand shown
SALL4 ZFC4 WT (HT-SELEX) = target: T1, SALL4 ZFC4 WT (HT-SELEX) (Mus musculus, UniProt Q8BX22 870-940)
T1 sequence: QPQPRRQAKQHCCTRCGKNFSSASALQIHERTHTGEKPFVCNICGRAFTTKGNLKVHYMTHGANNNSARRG
How it was run: (§1)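 For each canonical k-mer, binding signal is the read fraction as fold change versus the initial random library. Data came from up to 6 triplicate cycles in which purified recombinant mouse SALL4 zinc finger cluster 4 (residues 870–940, 1 µg) was incubated 10 min at room temperature with library DNA (1.5 µg first cycle, 200 ng later) in 100 µl of 10 mM Tris–HCl pH 7.5, 50 mM NaCl, poly(dI-dC), DTT, followed by Ni2+ bead capture, PCR amplification, MiSeq sequencing and a 6-mer scan.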

[1] = target: T2, SALL4 ZFC4 R900W (HT-SELEX) (Mus musculus, UniProt Q8BX22 870-940, R900W)
T2 sequence: T1 sequence with R31W
How it was run: as §1

[2] = target: T3, SALL4 ZFC4 G921D (HT-SELEX) (Mus musculus, UniProt Q8BX22 870-940, G921D)
T3 sequence: T1 sequence with G52D
How it was run: as §1

| Sequence | binding signal (SALL4 ZFC4 WT (HT-SELEX)) | binding signal [1] | binding signal [2] |
| --- | --- | --- | --- |
| GGCATA | 0.502 ± 0.0157 fold-change vs cycle 0 | 0.562 ± 0.025 fold-change vs cycle 0 | 0.668 ± 0.0401 fold-change vs cycle 0 |
| ACATAG | 1.3 ± 0.0172 fold-change vs cycle 0 | 1.35 ± 0.0801 fold-change vs cycle 0 | 1.34 ± 0.0894 fold-change vs cycle 0 |
| GCTTAA | 1.02 ± 0.0584 fold-change vs cycle 0 | 1.15 ± 0.0607 fold-change vs cycle 0 | 1.12 ± 0.048 fold-change vs cycle 0 |
| ACACAA | 1.07 ± 0.0495 fold-change vs cycle 0 | 1.2 ± 0.0676 fold-change vs cycle 0 | 1.19 ± 0.0605 fold-change vs cycle 0 |
| CCAAGC | 0.327 ± 0.034 fold-change vs cycle 0 | 0.384 ± 0.0115 fold-change vs cycle 0 | 0.516 ± 0.0505 fold-change vs cycle 0 |
| CGTAGC | 0.305 ± 0.0314 fold-change vs cycle 0 | 0.356 ± 0.00868 fold-change vs cycle 0 | 0.479 ± 0.0718 fold-change vs cycle 0 |
| TCATGA | 1.45 ± 0.0979 fold-change vs cycle 0 | 1.54 ± 0.0952 fold-change vs cycle 0 | 1.49 ± 0.115 fold-change vs cycle 0 |
| CCCTCA | 0.502 ± 0.0184 fold-change vs cycle 0 | 0.579 ± 0.0163 fold-change vs cycle 0 | 0.665 ± 0.0275 fold-change vs cycle 0 |
| AGTCTA | 1.25 ± 0.0412 fold-change vs cycle 0 | 1.41 ± 0.0887 fold-change vs cycle 0 | 1.37 ± 0.0788 fold-change vs cycle 0 |
| ATGTTC | 1.28 ± 0.0355 fold-change vs cycle 0 | 1.37 ± 0.0462 fold-change vs cycle 0 | 1.36 ± 0.0792 fold-change vs cycle 0 |
| GTGAAC | 0.832 ± 0.046 fold-change vs cycle 0 | 0.941 ± 0.022 fold-change vs cycle 0 | 1.01 ± 0.0456 fold-change vs cycle 0 |
| GAGATA | 1.52 ± 0.0868 fold-change vs cycle 0 | 1.54 ± 0.105 fold-change vs cycle 0 | 1.45 ± 0.133 fold-change vs cycle 0 |
| ATAAGC | 1.34 ± 0.0651 fold-change vs cycle 0 | 1.21 ± 0.0666 fold-change vs cycle 0 | 1.22 ± 0.0552 fold-change vs cycle 0 |
| GGATAA | 1.38 ± 0.0543 fold-change vs cycle 0 | 1.52 ± 0.0741 fold-change vs cycle 0 | 1.34 ± 0.114 fold-change vs cycle 0 |
| AACCGA | 0.657 ± 0.0177 fold-change vs cycle 0 | 0.7295 ± 0.00455 fold-change vs cycle 0 | 0.812 ± 0.0455 fold-change vs cycle 0 |
| CGTATA | 1.19 ± 0.0262 fold-change vs cycle 0 | 1.2 ± 0.0145 fold-change vs cycle 0 | 1.18 ± 0.0335 fold-change vs cycle 0 |
| AATCGA | 1.08 ± 0.05 fold-change vs cycle 0 | 1.14 ± 0.0428 fold-change vs cycle 0 | 1.2 ± 0.0389 fold-change vs cycle 0 |
| CTCATC | 0.898 ± 0.0192 fold-change vs cycle 0 | 1.04 ± 0.0368 fold-change vs cycle 0 | 1.06 ± 0.0243 fold-change vs cycle 0 |
| AAATAG | 1.7 ± 0.0926 fold-change vs cycle 0 | 1.74 ± 0.095 fold-change vs cycle 0 | 1.58 ± 0.0914 fold-change vs cycle 0 |
| GTATTA | 2.23 ± 0.186 fold-change vs cycle 0 | 1.98 ± 0.125 fold-change vs cycle 0 | 1.76 ± 0.141 fold-change vs cycle 0 |
| AGGACG | 0.361 ± 0.014 fold-change vs cycle 0 | 0.462 ± 0.00636 fold-change vs cycle 0 | 0.558 ± 0.0296 fold-change vs cycle 0 |
| ACGTAT | 1.2 ± 0.0268 fold-change vs cycle 0 | 1.28 ± 0.0492 fold-change vs cycle 0 | 1.23 ± 0.0551 fold-change vs cycle 0 |
| CCCTAG | 0.516 ± 0.0342 fold-change vs cycle 0 | 0.601 ± 0.0265 fold-change vs cycle 0 | 0.667 ± 0.029 fold-change vs cycle 0 |
| AAGTTG | 1.18 ± 0.062 fold-change vs cycle 0 | 1.32 ± 0.0296 fold-change vs cycle 0 | 1.29 ± 0.0737 fold-change vs cycle 0 |
| AGATTC | 1.34 ± 0.0579 fold-change vs cycle 0 | 1.42 ± 0.0466 fold-change vs cycle 0 | 1.39 ± 0.0922 fold-change vs cycle 0 |
| AGCCTG | 0.325 ± 0.0218 fold-change vs cycle 0 | 0.402 ± 0.0338 fold-change vs cycle 0 | 0.531 ± 0.0708 fold-change vs cycle 0 |
| GATTCA | 1.35 ± 0.0551 fold-change vs cycle 0 | 1.38 ± 0.0852 fold-change vs cycle 0 | 1.33 ± 0.0688 fold-change vs cycle 0 |
| CTCCTC | 0.611 ± 0.00845 fold-change vs cycle 0 | 0.705 ± 0.0481 fold-change vs cycle 0 | 0.774 ± 0.0379 fold-change vs cycle 0 |
| CCTAGC | 0.4 ± 0.0405 fold-change vs cycle 0 | 0.434 ± 0.0293 fold-change vs cycle 0 | 0.55 ± 0.055 fold-change vs cycle 0 |
| ATGACA | 1.36 ± 0.0915 fold-change vs cycle 0 | 1.41 ± 0.0578 fold-change vs cycle 0 | 1.39 ± 0.11 fold-change vs cycle 0 |
